# Screens from PubChem.
# aSyn 5UTR act = Activators via SNCA 5'UTR binding, MLPCN. alpha-synuclein 5'UTR reporter, activators screen. activity score, % (tested at 7.5 µM), hits read low. AID 1814, 2009. 300,000 tested, 7.1% active; in the data active means activity score below about -60%
# * = called active by the depositor. A selection follows.
SMILES,aSyn 5UTR act
COc1ccc(/C=N/N2CCN(c3ccccc3OC)CC2)cc1Br,-101.1*
COc1ccc(N=C2C(=Nc3ccc(OC)cc3)N(c3ccc(N(C)C)cc3)C(=S)N2c2ccc(OC)cc2)cc1,98.6
CCOC(=O)c1sc(=NC(=O)c2c(F)cccc2F)n(C)c1C,-103.5*
O=C(Nc1cccnc1)c1cc2cc(Br)ccc2o1,-116.4*
CCOc1cccc2cc(-c3nnc(NCc4ccco4)s3)c(=O)oc12,-170.5*
CCCc1nn(C)c(C(=O)Nc2cccc(CC)c2)c1Cl,-84.2*
CN(Cc1nc(-c2ccccc2)no1)C1CCOCC1,-98.1*
O=C(Nc1nc2ccccc2[nH]1)c1cccc(Cl)c1,-151.1*
O=c1c2c3c(sc2nc2n1N=C(c1cccs1)CS2)CCCC3,-165.8*
COc1ccc(C2CC(c3ccc4ccccc4c3)=NN2C(=O)COC(=O)C2CCC(=O)N2)cc1 (centres undefined),-151.9*
Cc1nc(NC(=O)/C=C/c2ccco2)sc1C,-199.3*
Nc1nnc(CC(=O)N/N=C/c2cccc(OCCOc3ccccc3)c2)s1,-119.9*
Cc1noc(C)c1C(=O)OCC(=O)c1cc(C)n(Cc2ccccc2Cl)c1C,-98.3*
CCN(CC)c1ccc(NC(=S)NCC2CCCO2)cc1 (centres undefined),-82.8*
Clc1ccc(-c2cnc(Oc3ccccc3)nc2)cc1,-215.6*
Cc1ccc(NC(=S)Nc2ccccn2)cc1C,-112.0*
Cc1cc(C(=O)CSc2nnc3ccccn23)c(C)n1-c1ccccc1,101.8
CC1CCC(NC(=O)N(CCCl)N=O)CC1 (centres undefined),-137.7*
O=C(c1ccco1)N1CCN(c2ncnc3c(-c4ccccc4)nsc23)CC1,-105.8*
Cc1ccc(NC(=O)Nc2ccccc2CC[N+](=O)[O-])cc1,-79.5*
COc1cccc(/C=N/N2CCN(c3ccccc3OC)CC2)c1,-93.1*
COCC1CCN(C(=O)c2cc(COc3cc(C)c(Cl)c(C)c3)on2)C1 (centres undefined),-90.7*
CC(C)CN1CCC(=O)N(CCSc2ccccc2)CC1,-107.3*
O=C(Nc1cccc(-c2ccc(N3CCOCC3)nn2)c1)c1ccc([N+](=O)[O-])cc1,-98.6*
CSc1ccccc1C(=O)NCCSc1ccccc1,-65.5*
SMILES,aSyn 5UTR act
Cc1ccccc1C(=O)NCCSc1ccccc1,-111.2*
N/C(=N\OC(=O)c1csnn1)c1ccc(C(F)(F)F)cc1,-67.4*
COc1ccc(-c2cc(C(=O)NCC(c3ccccc3)N(C)C)c3ccccc3n2)cc1OC (centres undefined),-68.1*
Cc1ccc2sc(N3CCN(C(=O)c4ccc([N+](=O)[O-])o4)CC3)nc2c1C,-75.6*
COc1nc(NCCN2CCOCC2)nc(Nc2ccccc2)n1,-101.2*
Cc1ccc(N2C(=O)NC3(CCCCC3)C2=O)cc1,-64.0*
Cc1ccc(C(=O)NCCCc2ccccc2)s1,-136.8*
O=c1cc(-c2ccccc2F)oc2ccccc12,-111.1*
COc1ccccc1-c1cc(C(F)(F)F)nc(S(=O)(=O)CCCC(=O)Nc2cc(C)on2)n1,-65.3*
C/C(=N\Nc1nc2ccccc2[nH]1)c1ccc2c(c1)OCCO2,-87.9*
O=C(NCCC1=CCCCC1)c1cnsn1,-65.2*
CCOc1ccc(-c2csc3nc[nH]c(=O)c23)cc1,-154.2*
O=C(/C=C/c1ccccc1)NC(=O)c1ccccc1O,-157.1*
CCN(C(=O)CSc1nnc(Cn2nnc3ccccc32)o1)c1nc(-c2ccccc2)cs1,-105.0*
O=C(c1ccc2nc(Cc3ccccc3F)oc2c1)N1CCCC1,-150.4*
Cc1ccc(C)c(OCc2cc(C(=O)N3CCN(c4ccccc4)CC3)no2)c1,-115.0*
Cc1ccc(/C=N/c2sc3c(c2C#N)CCC3)s1,-145.9*
O=C(N/N=C/c1ccccc1[N+](=O)[O-])c1ccc(CN2CCOCC2)cc1,-82.6*
Nc1ccc(C(=O)Nc2nccs2)cc1,-87.4*
CC(Sc1nnc(NC2CCCCC2)s1)C(=O)Nc1ccc2c(c1)C(=O)c1ccccc1C2=O (centres undefined),-79.1*
CC1(C)NC(=O)N(CCCOc2ccc3c(c2)CCC3)C1=O,-76.7*
COc1ccc(C)c2sc(NC(=O)C3=COCCO3)nc12,-76.6*
COCC1CCN(Cc2nc(-c3cccs3)no2)C1 (centres undefined),-72.4*
Clc1ccc(OCc2nnc(-c3ccccc3Br)o2)c(Cl)c1,-144.1*
CCCc1nc(-c2ccc(-c3ccc(F)cc3)cc2)no1,-144.5*
SMILES,aSyn 5UTR act
COc1ccc(NC(=S)Nc2ccc3nsnc3c2)cc1,-207.1*
COc1cc2c(cc1O)CC[C@@H]1[C@@H]2CC[C@]2(C)[C@@H](O)CC[C@@H]12,75.3
C=CCn1cccc(C(=O)Nc2ccc(Cl)cc2)c1=O,-140.9*
COC(=O)c1ccc(-c2ccc(Cl)cc2)nc1C,-125.5*
N#Cc1c(NC(=O)c2cccnc2)sc2c1CCC2,-149.8*
COc1ccc(NC(=O)c2csc3c2CCCC3)cc1,-193.4*
O=C(Nc1ccc2c(c1)OCCO2)C1CC1c1ccccc1 (centres undefined),-123.5*
COc1ccc(OCc2cccc(C(=O)Nc3cc(C)on3)c2)cc1,66.5
N#C/C(=C1/CCCCCN1)c1nc2ccccc2[nH]1,-127.2*
COc1cccc(/C=N/Nc2cc(Cl)nc(C)n2)c1O,-100.1*
COc1ccc(-c2cn3c(C)c(C(=O)Nc4cccc(NC(C)=O)c4)sc3n2)cc1,-99.6*
O=[N+]([O-])c1ccc(C2=NN(c3ccccc3)C(c3ccco3)C2)cc1 (centres undefined),-74.9*
CC1(C)CC(=O)C(N=Nc2ccc(-c3ccccc3)cc2)=C(O)C1,-83.6*
Clc1ccc(OCc2nc3ccccc3[nH]2)cc1,-139.2*
COc1ccc(Nc2nc(N)c3ccccc3n2)c(OC)c1,-197.9*
Clc1ccc(-c2csc(N3CCOCC3)n2)cc1,-140.3*
O=c1c2sc(-c3ccccc3)cc2nc2n1CCC2,82.4
CCOC(=O)C1(Cc2cccc(OC)c2)CCCN(C(=O)c2ccc(OC)o2)C1 (centres undefined),-125.8*
O=C(NC(Nc1nc2ccc([N+](=O)[O-])cc2s1)(C(F)(F)F)C(F)(F)F)c1ccccc1Cl,85.7
COc1ccc(OC(=O)c2c(C)nn(-c3ccccc3)c2C)cc1,-103.4*
OC1CCCN(CC(O)COc2ccc(-c3ccccc3)cc2)C1 (centres undefined),-73.7*
O=C(NNC(=S)Nc1ccccc1)c1cccs1,-231.5*
Cc1cc(N2CCN(c3nc(-c4ccc([N+](=O)[O-])cc4)cs3)CC2)c2ccccc2n1,65.7
Cc1ccc2[nH]c(=O)c(C3C(C#N)=C(N)Oc4c3ccc3cccnc43)cc2c1 (centres undefined),75.3
Cc1cc(/C=C2\SC(=S)N(C)C2=O)c(C)n1-c1cccc(O)c1,-70.7*
SMILES,aSyn 5UTR act
C/C(=N/NC(=O)c1cc(C2CC2)[nH]n1)c1cccs1,84.3
CCCC(=O)n1nc(-c2ccc(Cl)cc2)nc1SC,-84.1*
O=C(CSc1nnc(-c2ccccn2)o1)Nc1ccccc1,-70.8*
COc1ccc(C(=O)Nc2ccc3nc(N4CCN(C)CC4)cc(C)c3c2)c(OC)c1,-78.0*
O=C(COc1ccc(Cl)cc1Cl)Nc1ccccc1F,-174.5*
CCn1ncc(Br)c1C(=O)Nc1ccc(C(C)C)cc1,-79.0*
O=C1CC(c2cc(-c3ccccc3)no2)C1,-98.9*
CN(C)c1ccc(N/C=C/C(=O)c2ccc(F)cc2)cc1,-120.0*
CCSc1nnc(NC(=O)c2ccccc2C)s1,-117.2*
COc1ccc(Cc2nc(-c3cccs3)no2)cc1,-115.3*
COc1cccc(C2Nc3ccccc3C(=O)N2c2ccc(F)cc2)c1O (centres undefined),-98.7*
COc1cc(/C=C2\C=CC(=O)O2)cc(OC)c1,-65.1*
CCOC(=O)c1sc(=NC(=O)c2ccc(C)cc2)n(C)c1C,-195.9*
Cc1cccc(/C=C/C(=O)c2ccc(N3CCOCC3)cc2)c1,-114.3*
